Compounds with a hit are over-represented: about 2.9% of the library has one in this group of screens.
PAFAH1B2 FP inh – inhibitors of human PAFAH1B2; AID 492953; recombinant PAFAH1B2, FP-rhodamine activity probe, fluorescence polarization; 340,000 tested, 1.2% active; inhibition, % at 3.39 µM; P68402;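 active means inhibition above the mean of all tested compounds plus 3 SD, cut at about 24% in these data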
Target sequence (P68402 whole entry, looked up): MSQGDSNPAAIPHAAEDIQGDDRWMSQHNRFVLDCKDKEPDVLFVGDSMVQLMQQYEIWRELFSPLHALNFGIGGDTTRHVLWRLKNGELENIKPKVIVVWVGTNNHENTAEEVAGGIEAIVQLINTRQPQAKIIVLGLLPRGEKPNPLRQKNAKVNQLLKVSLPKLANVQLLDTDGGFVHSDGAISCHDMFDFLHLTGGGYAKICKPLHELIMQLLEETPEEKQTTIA
ZTA counter – blocks Epstein-Barr virus ZTA, an EBNA-1 counter-screen; 320,000 tested, 0.15% active; P03206; ZTA-DNA binding, fluorescence polarization; inhibition, % at 11 µM; in the data active means inhibition above about 33%
PAFAH2 inh – PAFAH2 (human) inhibition. recombinant PAFAH2, FP-rhodamine activity probe, fluorescence polarization. inhibition, % at 3.39 µM. 340,000 tested, 0.99% active. AID 492956;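 active means inhibition above the mean over all tested compounds plus 3 SD, cut at about 30% in these data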;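 further: inhibitors block probe labeling of enzyme so polarization drops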
EBNA-1 inhibitor – blocks EBNA-1 binding to DNA; inhibition, % at 14.8 µM; AID 1950; EBNA-1 DNA binding, fluorescence polarization; 300,000 tested, 0.34% active; in the data active means inhibition above about 28%
rCAG binder – molecules binding r(CAG) RNA repeats. r(CAG) RNA repeat, TO-PRO-1 dye displacement fluorescence. inhibition, % at 3 µM. 370,000 tested, 1.3% active. AID 651821;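 active means inhibition above the plate cutoff, the mean of all test compounds on that plate plus 3 SD, cut at about 35% in these data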;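 further: higher means more dye released from RNA so lower well fluorescence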
PAFAH1B3 FP inh – inhibitors of human PAFAH1B3 | AID 492972 | 340,000 tested, 0.28% active | Q15102 | recombinant PAFAH1B3, FP-rhodamine probe, fluorescence polarization | inhibition, % at 3.39 µM;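 active means inhibition above the screen-wide average of all tested compounds plus 3 SD, cut at about 25% in these data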
Target sequence (Q15102 whole entry, looked up): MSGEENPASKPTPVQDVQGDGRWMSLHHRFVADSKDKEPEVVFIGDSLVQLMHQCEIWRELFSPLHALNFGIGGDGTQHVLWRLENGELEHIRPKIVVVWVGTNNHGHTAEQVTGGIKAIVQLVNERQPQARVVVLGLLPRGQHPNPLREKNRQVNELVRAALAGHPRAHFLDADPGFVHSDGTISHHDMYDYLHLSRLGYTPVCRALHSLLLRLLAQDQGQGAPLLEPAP
PAFAH2 FP conf – PAFAH2 (human) inhibition, confirmed; shares compounds with PAFAH2 inh; recombinant PAFAH2, FP-rhodamine activity probe, fluorescence polarization; inhibition, % at 3.39 µM; 2,300 tested, 65% active; AID 493030;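 active means mean inhibition over three repeats above a set limit taken from the earlier primary screen, cut at about 30% in these data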;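 further: inhibitor blocks binding of rhodamine activity probe so polarization falls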
Hits are given with their value; 0 = inactive; - = not tested or not shown.

SMILES	PAFAH1B2 FP inh	ZTA counter	PAFAH2 inh	EBNA-1 inhibitor	rCAG binder	PAFAH1B3 FP inh	PAFAH2 FP conf
COC(=O)c1cc(Cl)c(N)cc1OC	0	0	0	0	0	0	-
Cc1ccc(C)c(SCC(=O)OC/C(O)=C(\C#N)c2nc3ccccc3[nH]2)c1	0	-	0	-	0	0	-
Cc1c(C(c2cc3c(cc2Br)OCO3)c2c(C)n(C)n(-c3ccccc3)c2=O)c(=O)n(-c2ccccc2)n1C	0	0	81	0	0	0	77
N[C@H](C(=O)N[C@@H](Cc1ccccc1)C(=O)N1CCC2CCN(S(=O)(=O)c3ccccc3)CC21)c1ccccc1 (stereo partly drawn)	-	-	-	-	0	-	-
Nc1c(Cl)cc(Cl)cc1C(=O)OCC(=O)N1CCCC1=O	0	0	40	0	-	0	36
CCOc1ncccc1C(=O)OCC(=O)Nc1ccc(C)c(S(=O)(=O)N(C)C)c1	0	0	80	0	0	0	86
CCn1c(COc2ccc(C)cc2)nnc1SCC(=O)Nc1ccc(Oc2ccccc2)cc1	-	-	-	-	0	-	-
O=C(NCC1CCCO1)NC12CC3CC(CC(C3)C1)C2 (stereo not drawn)	0	0	33	0	0	0	0
C=CCN(C(=O)[C@@H](CCCC)[C@@H](O)c1ccc2ccccc2c1)c1ccccc1	-	-	-	-	0	-	-
CC1CCc2sc(C(=O)OCC(=O)NC(C)C)cc2C1 (stereo not drawn)	0	0	31	0	0	0	0
COc1ccc(CCNS(=O)(=O)c2c(C)n[nH]c2C)cc1	-	-	-	-	0	-	-
C/C(C=Nn1c(-c2ccc(F)cc2)n[nH]c1=S)=C/c1ccco1	-	-	-	-	0	-	-
COc1ccc(CNC(=O)CSc2nnc3c(n2)[nH]c2ccc(C)cc23)cc1	0	0	0	0	0	0	-
O=C(CC1CCCC1)N[C@@H](Cc1cccnc1)C(=O)N1CCC[C@H]1C(=O)NCCc1ccccc1Cl	-	-	-	-	0	-	-
COC(=O)c1cc(C(=O)c2cc(Br)ccc2O)coc1=N	0	0	31	0	0	0	0
Cc1ncc(CSc2nccc(=O)[nH]2)c(CO)c1O	0	0	0	0	0	0	-
Cc1cccc(NC(=O)COC(=O)c2ccc(C)c(S(=O)(=O)N3CCCCC3)c2)c1	0	0	42.4	-	0	0	37.9
O=C(N/N=C1/C(=O)c2cccc3cccc1c23)c1ccc(Cl)cc1	0	0	56	0	0	0	35
COc1cc(C(=O)OCC(=O)Nc2cc(C)on2)c([N+](=O)[O-])cc1OC	0	0	37	0	0	0	0
O=C1NC[C@@H](CCCCN2C[C@H](Cc3ccc(O)cc3)N(CCc3ccc(O)cc3)C(=O)C2=O)N(Cc2ccccc2)C1=O	-	-	-	-	0	-	-
Cc1ccc(NC(=O)COC(=O)c2cccnc2Cl)cc1S(=O)(=O)N1CCOCC1	0	-	44	-	0	0	38
COc1ccc(OC)c(NC(=O)C2C(C(=O)O)C3(Cl)C(Cl)=C(Cl)C2(Cl)C3(Cl)Cl)c1 (stereo not drawn)	0	0	51	0	0	0	40
Cc1ccc(S(=O)(=O)/N=C2/NC(=O)/C(=C/c3cccnc3)S2)cc1	0	0	0	0	0	0	-
CCOC(=O)C1(Cc2ccccc2)CCN(C2Cc3ccccc3C2)CC1	0	0	33	0	0	0	0
COc1cc(C(=O)OCC(=O)Nc2cc(S(=O)(=O)N3CCOCC3)ccc2C)ccc1OCC(C)C	0	0	58	0	0	0	49
SMILES	PAFAH1B2 FP inh	ZTA counter	PAFAH2 inh	EBNA-1 inhibitor	rCAG binder	PAFAH1B3 FP inh	PAFAH2 FP conf
Cc1ccc(NC(=O)CCC(=O)N/N=C/c2ccc(O)cc2)cc1	0	0	0	0	0	0	-
COc1cccc(-c2nc3ccccc3c(=O)o2)c1	0	0	68.4	0	0	0	73.1
O=C(COC(=O)c1ccc(CN2CCCC2=O)cc1)Nc1ccc(F)cc1	0	0	85	-	0	0	86
CCOC(=O)C1=CN(Cc2ccco2)S(=O)(=O)NC1c1ccc(Br)cc1F (stereo not drawn)	0	-	0	-	0	0	0
COc1cc(N)c(Cl)cc1C(=O)OCC(=O)N(C)C1CCCCC1	0	0	54.8	-	0	0	30.5
CCCCn1c(N)c(N(CC)C(=O)c2cccs2)c(=O)[nH]c1=O	0	-	0	-	0	0	-
Cc1cc(C)n(-c2ccc(C(=O)OCC(=O)Nc3cc(S(C)(=O)=O)ccc3Cl)cc2)n1	0	0	35.8	-	0	0	0
CCN(CC)c1ccc(S(=O)(=O)N2CCOCC2)cc1NC(=O)COC(=O)/C=C/c1ccccc1	0	-	57	-	0	0	42
O=C(CSc1nnc(-c2ccccc2F)n1-c1ccccc1)c1ccc2ccccc2c1	-	-	-	-	0	-	-
COc1ccc(-n2c(SCC(=O)Nc3ccc4c(c3)OCO4)nc3sc4c(c3c2=O)CCCC4)cc1	-	-	-	-	0	-	-
COc1ccc(CN2C(=O)c3cccnc3C2=O)cc1S(=O)(=O)N1CCOc2ccc(Cl)cc21	0	0	29.9	0	0	0	0
COc1ccc(C(=O)Nc2ccccc2C(N)=O)cc1	0	0	0	0	0	0	-
COC(=O)[C@]12CCCCC=C1N(Cc1ccc(OC)cc1)C(=O)[C@@H]2CC(=O)N1CCSCC1	-	-	-	-	0	-	-
CC(C)c1nnc(NC(=O)CCC(=O)Nc2ccc(F)cc2)s1	0	0	0	0	0	0	-
Cc1cc(C(=O)OCC(=O)Nc2ccccc2F)c(C)o1	0	0	39.3	0	0	0	31.6
CCN(CC)c1ccc(S(=O)(=O)N2CCOCC2)cc1NC(=O)COC(=O)/C=C/c1ccc(O)c(OC)c1	0	-	65	-	0	0	66
COc1ccc(C2CC(c3ccccc3)=NN2C(=O)COC(=O)c2cc(S(=O)(=O)N3CCOCC3)ccc2F)cc1 (stereo not drawn)	0	0	48	0	0	0	51
COC(=O)c1ccc(-c2ccc(/C=N/NC(=O)Cc3nnc(N)s3)o2)cc1	0	0	43	0	0	0	0
Cc1nc2sc(C)c(C)c2c(=O)o1	0	0	0	0	0	0	-
Nc1ccc(C(=O)OCC(=O)Nc2cc([N+](=O)[O-])ccc2F)cc1	0	0	82.9	0	0	0	82.2
CCN(CC)c1ccc(S(=O)(=O)N2CCOCC2)cc1NC(=O)COC(=O)/C=C/c1ccc(C)o1	0	0	38	0	0	0	40
CCCC[C@H]1C2CC(OC(=O)NCCCC(=O)OCC)C(C2)[C@H]2CCCCN21 (stereo partly drawn)	-	-	-	-	0	-	-
Cc1cccc(NC(=O)COC(=O)c2ccc3nc(C)c(C)nc3c2)c1	0	-	71.4	-	0	0	49.5
CC(=O)Nc1ccc(C(=O)OCC(=O)N(C)C2CCCCC2)cc1	0	0	31.8	0	0	0	0
O=C(Nc1nnc(-c2ccco2)s1)C1CCCCC1	0	0	0	0	0	0	-
COc1ccc(NC(=S)NC(=O)/C=C/c2cccs2)cc1	0	0	0	0	0	0	-
O=C(N[C@@H](Cc1cccnc1)C(=O)N1CCC[C@H]1C(=O)NCCc1ccccc1Cl)C1CCCC1	-	-	-	-	0	-	-
O=C(NC(=S)Nc1ccc(S(=O)(=O)N2CCCC2)cc1)c1cccs1	0	0	0	0	0	0	-
O=C(Nc1c(-c2ccc(C(F)(F)F)cc2)nc2ncccn12)c1ccccc1	-	-	-	-	0	-	-
O=S1(=O)N=C(N(CCO)/N=C/c2ccc(Cl)cc2)c2ccccc21	0	0	0	0	0	0	-
